# Only some compounds are listed: those with a hit (about 1.7% of all), similar ones and a draw of the others.
# GLP-1R inv ag – acts as inverse agonist at human GLP-1 receptor. P43220. HEK293 GLP-1R CRE-luciferase, luminescence, 24 h; GLP-1R form is constitutively active. Potency, µM (doses to about 38.3 µM), for inactives: top-dose activity change, negative = inhibition, most hits filed as inhibitors. 410,000 tested, 1.6% active; further: on the % scale 0 is the no-effect control and ±100 the full control effect; nearly all actives have a fitted effect of over 55% in size
#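 Assay principle: reduced luminescence from a cAMP-responsive reporter in HEK293 cells co-expressing a constitutively active GLP-1R. Conditions: 24 hr compound incubation, 37 deg C, 5% CO2.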
# GLP-1R agonist – activates the human GLP-1 receptor; HEK293 GLP-1R CRE-luciferase, luminescence, 4-6 h; cells express a hypersensitive GLP-1R form; Potency, µM (titrated, usually from 45.6 µM), inactives show at the top dose activation, hits mostly activators; 380,000 tested, 0.007% active; AID 624172; further: % of control where 0% means no effect
# PTHR1 ag – agonists of human PTHR1 parathyroid hormone receptor. HEK293 GP2 PTHR1 cells, GloSensor cAMP luminescence, 1 h. 410,000 tested, 0.075% active. Potency, µM (doses to about 115 µM), for inactives: top-dose activation, most hits filed as activators; further: nearly all actives have a fitted effect of over 55% in size
# Target sequence (Q03431 whole entry, looked up): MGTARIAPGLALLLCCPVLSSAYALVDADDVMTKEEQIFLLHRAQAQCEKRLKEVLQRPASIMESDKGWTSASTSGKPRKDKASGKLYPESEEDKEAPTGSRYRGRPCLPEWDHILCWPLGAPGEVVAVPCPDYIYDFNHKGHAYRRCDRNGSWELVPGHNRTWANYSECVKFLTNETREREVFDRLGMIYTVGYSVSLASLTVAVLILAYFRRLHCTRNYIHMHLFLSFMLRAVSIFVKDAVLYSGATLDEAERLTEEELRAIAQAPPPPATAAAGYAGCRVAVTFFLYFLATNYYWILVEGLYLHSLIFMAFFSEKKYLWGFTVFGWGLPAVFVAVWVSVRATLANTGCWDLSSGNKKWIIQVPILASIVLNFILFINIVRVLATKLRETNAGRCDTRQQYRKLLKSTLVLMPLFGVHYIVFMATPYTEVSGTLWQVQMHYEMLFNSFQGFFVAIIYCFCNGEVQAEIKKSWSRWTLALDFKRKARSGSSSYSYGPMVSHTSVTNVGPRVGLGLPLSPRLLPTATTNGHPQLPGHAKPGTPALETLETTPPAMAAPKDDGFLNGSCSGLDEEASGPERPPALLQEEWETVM
#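 HEK-293-derived GP2 cells expressing PTHR1 and a GloSensor cAMP reporter, 3,000/well, plated overnight, given luciferin plus IBMX (each 0.5 mM as added) for 1 h at 37 °C, then compound for 1 h at 37 °C. Luminescence was read after 15 min at room temperature.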
# HEK293 tox – cytotoxicity in counter-screen for GLP-1R inverse agonists. HEK293 cAMP-luciferase reporter cells, luminescence, 24 h. Potency, µM (doses to about 38.3 µM), for the others: at the highest dose activity change, negative = inhibition, actives largely listed as inhibitors. 410,000 tested, 0.13% active. AID 624418;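 further: loss of luciferase light is scored as toxicity; on the % scale 0 is the no-effect control and ±100 the full control effect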
#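 Cells in DMEM/10% Nu serum/1% pen-strep, 1536-well format. Pre-incubated 12 h, dosed with 23 nL compound, incubated a further 24 h. Luciferase detection, 12 min at room temp, luminescence.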
# Numbers without * were called inactive; i = inactive; ? = inconclusive; . = no result shown; [ ] = another dose, or the depositor's remark. The call rests on the fitted dose curve; in most records, active means well fitted curve in the direction sought with a large enough effect; inconclusive means small, poorly fitted or top-dose-only effect, or another doubt; inactive means no such curve, though single readings can be large; an effect the other way counts as inactive or inconclusive. Potency means the concentration at half of the fitted maximal effect.
SMILES,GLP-1R inv ag,GLP-1R agonist,PTHR1 ag,HEK293 tox
CCOC(=O)c1cc(-c2ccccc2)n(CCCC(=O)Nc2ccc(C(C)C)cc2)c1C,?,.,-14%,-29%
C[C@H](NC(=O)c1nc[nH]c1C(=O)NCc1ccccc1)C(=O)OC(C)(C)C,-3%,2%,i,-43%
CC(=O)c1ccc(N2CCN(C(=O)COc3ccc4c(c3)CCC4)CC2)cc1,-15%,6%,-26%,-6%
Cc1ccc(S(=O)(=O)NCC(NCc2ccc(F)cc2)c2ccccc2)cc1 (configuration not stated),11µM*,-3%,-16%,12%
CCC(CC)CC1CN2CCc3cc(OC)c(OC)cc3C2CC1(O)CC (configuration not stated),-29%,-1%,-66%,-6%
FC(F)(F)c1ccc(CN2C[C@@H]3C(c4ccccc4)C4(c5cccnc5)CC3(C4)[C@H]2c2ccccc2)cc1 (some centres not stated),11µM*,-1%,-27%,7%
O=C(Cn1ncc(Cl)c(Cl)c1=O)N1CCc2ccccc21,?,-9%,-31%,5.6µM*
C[C@H]1CN([C@@H](C)CO)C(=O)c2cc(-c3ccccc3F)cnc2O[C@@H]1CN(C)C(=O)NC1CCCCC1,13%,-2%,-23%,-14%
CCCC(=O)O[C@@H]1C[C@@H](C)N(C(=O)c2ccccc2)c2ccc(C)cc21,10µM*,-1%,-2%,-2%
CCN(CC)CCNC(=O)c1ccc(CSc2nc3ccncc3n2Cc2cccc(F)c2)cc1,6%,.,-1%,10%
CCN(CC)CCNC(=O)c1ccc(NC(=O)Nc2cccc3ccccc23)cc1,10µM*,14%,-8%,7%
CCCCCCSC1=C(C#N)C(c2ccc(O)cc2)CC(=O)N1 (configuration not stated),5µM*,?,-11%,-4%
CCC(Sc1nnc(C)n2c1cc1sccc12)C(=O)Nc1ccccc1F (configuration not stated),-6%,.,-27%,-6%
Cc1ccc2cc3cc(C(=O)N4CC(C)CC(C)C4)oc3nc2c1 (configuration not stated),7.9µM*,21%,i,-10%
Cc1csc(NC(=O)c2ccc(N3CCCC3=O)cc2)n1,2.2µM*,-5%,-56%,5%
Cc1ccc2nc(-c3ccc(N)cc3)sc2c1,4.5µM*,-6%,-89%,-8%
Cc1ccc(N(Cc2ccccc2)C(=O)c2ccc(Cl)c(S(=O)(=O)N3CCOCC3)c2)cc1,11µM*,2%,-31%,8%
C=CC[C@]12CC=CC(=O)[C@@]1(O)O[C@H](c1ccc(OC)c(OC)c1)[C@H]2C,11µM*,0%,-84%,-25%
CNC(=S)N1N=C(c2ccc(OC)cc2)CC1c1ccc(Cl)cc1Cl (configuration not stated),?,12%,-11%,4%
COc1ccccc1N1CCN(C(=O)CSc2nc3ccccc3nc2Cc2ccc(C)cc2)CC1,?,.,-34%,-6%
Cc1cccc(C(=O)N(Cc2ccco2)Cc2ccccc2F)c1,?,.,?,16%
CCCCN(C)CCNC(=O)c1cc2c(-c3ccccc3F)nn(C)c2s1,10µM*,0%,i,-22%
O=C(Nc1nc2ccccc2[nH]1)c1ccc(OC(F)F)cc1,?,9%,-26%,-8%
Cc1ccc(S(=O)(=O)N2C/C=C\CN(S(=O)(=O)c3ccccc3Br)CC2)cc1,10µM*,1%,i,2%
Cn1nc(C(F)(F)F)c(C(=O)Nc2ccc(F)cc2F)c1Sc1cccc(C(F)(F)F)c1,0%,-14%,i,4%
SMILES,GLP-1R inv ag,GLP-1R agonist,PTHR1 ag,HEK293 tox
CCOC(=O)C1CCCN(C(=O)c2cc(-c3ccncc3)nc3ccccc23)C1 (configuration not stated),-1%,6%,-14%,-6%
COc1cc(NS(=O)(=O)c2cc(C)ccc2OC)c(OC)cc1Cl,-42%,1%,i,0%
COc1ccc(CN2CCC[C@]3(N[C@H](c4ccc(C(F)(F)F)cc4)[C@@H]4C(=O)N(Cc5ccccc5)C(=O)[C@@H]43)C2=O)cc1,8.9µM*,-2%,-25%,-3%
CCC1CCCCN1CCCNC(=O)c1ccc(CS(=O)(=O)Cc2ccc(Cl)cc2)o1 (configuration not stated),?,6%,i,1%
Cc1nc(N2CCN(c3ccccn3)CC2)c2c(C)c(C(=O)Nc3c(F)cc(F)cc3Br)sc2n1,4.5µM*,-5%,i,-1%
Brc1ccccc1OCCOc1cccc2cccnc12,-1%,6%,-10%,-7%
CCCN1CCN(CCCNC(=O)c2ccc3c(Cl)c4c(nc3c2)CCCC4)CC1,5µM*,11%,i,?
CSc1nc2sc3c(c2c(=O)n1CC(C)C)CC(C)(C)OC3,?,1%,i,5%
O=C(Oc1cccc2cccnc12)c1cccs1,?,29%,i,-6%
CCCCC(=O)N(C)c1c(CC)nc2c(OCc3ccc(C(F)(F)F)cc3)cccn12,11µM*,-4%,i,-12%
CC(C)(C)c1ccc(Oc2cccc(C3CC(=O)C(C4NCCc5ccccc54)C(=O)C3n3cncn3)c2)cc1 (configuration not stated),6.3µM*,-5%,-3%[57.5 µM],-22%
CC1(C(=O)NCc2ccccc2)Cc2c(-c3ccc(C(N)=O)cc3)ccnc2O1 (configuration not stated),6.3µM*,20%,-7%,?
CC(C)CN(C(=O)COc1ccccc1C(=O)NCc1ccccc1)C1CCS(=O)(=O)C1 (configuration not stated),5%,14%,i,2%
COc1cccc(C(=O)N2c3cc(C)ccc3OCC2C(C)(C)C)c1 (configuration not stated),11%,1%,-26%,-2%
Cc1cccc(NC(=O)c2sc3nc(C)nc(N4CCOCC4)c3c2C)c1,7%,27%,-18%,2%
N/C(=N\S(=O)(=O)c1cc(C(F)(F)F)cc(C(F)(F)F)c1)c1ccc(Cl)cc1,2.5µM*,-7%,-83%,?
Cn1c(C(O)c2ccc(Br)cc2)nc(Cl)c1Cl (configuration not stated),?,7%,-1%,7%
CCS/C(N)=N/N=C/c1cc(C)ccc1O,?,-35%,-6%[57.5 µM],?
O=C(Nc1ccc(N2CCOCC2)c(S(=O)(=O)Nc2ccccc2Cl)c1)c1ccc(F)cc1,10µM*,1%,-34%,-6%
O=C(Cc1c[nH]c2ccccc12)OCC(=O)c1ccccc1,13µM*,2%,i,1%
Cc1ccccc1CNC(=O)c1cnc2sc(N3CCOCC3)nn2c1=O,6%,.,-23%,0%
CCCCN1C(=O)C(O)(c2ccccc2)c2cc(Br)ccc21 (configuration not stated),13µM*,15%,-10%,-5%
Cc1ccc(S(=O)(=O)Nc2ccccc2CNc2ccc(Br)cn2)cc1,?,-4%,-18%,7%
C=CCc1cccc(CNc2nc3ccccc3n2CCC)c1O,?,-2%,0%[57.5 µM],-24%

# Source: PubChem BioAssay
